Measured values as given in PubChem BioAssay (Tox21).
“And” between values parts separate entries of the source, which are not always exact repeats. Equal values may be shown once. Inconclusive results are not listed. Entries that show only a call come without a potency. Some compounds were tested as several samples or in several runs, with calls that do not always agree. The source made the active and inactive calls. Unless noted, calls follow the shape of the dose curve; as a rule, active = well fitted curve in the direction sought with a large enough effect in the repeat runs; inconclusive = weak or mixed curves; inactive = no such curve, though single readings can be large; an effect the other way counts as inactive or inconclusive.

How the values were obtained:
[1] = Caspase-3/7 induction in HepG2 cells by small molecules, qHTS assay (AID 1346978); also: nearly all actives have a fitted effect of over 15% in size; also: potency is read from the fitted curve at half-maximal effect
How it was run: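 Wild-type HepG2 cells (2,000/well) were settled 5 h at 37 C, 5% CO2, then exposed to compounds in DMSO for 17 h. Caspase-3/7 activity was read by luminescence 30 min after adding Caspase-Glo 3/7 reagent at room temperature.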

[2] = Caspase-3/7 induction in CHO-K1 cells by small molecules, qHTS cell viability counter screen (AID 1346979); also: nearly all actives have a fitted effect of over 35% in size; also: potency is read from the fitted curve at half-maximal effect
How it was run: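 In the same wells as the caspase read, viability of compound-treated wild-type CHO-K1 cells was assessed using CellTiter-Fluor, added after 16hr at 37C and measured by fluorescence following 1hr further incubation.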

[3] = Caspase-3/7 induction in CHO-K1 cells by small molecules, qHTS assay (AID 1346980); also: nearly all actives have a fitted effect of over 15% in size
How it was run: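 Wild-type cells were seeded at 1,500 per well and settled 5 hr at 37 C, 5% CO2, then exposed to DMSO-dissolved compounds for 17 hr. Caspase-Glo 3/7 reagent was added, and luminescence was read after 30min at room temperature.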

[4] = Caspase-3/7 induction in HepG2 cells by small molecules, qHTS cell viability counter screen (AID 1346981); also: nearly all actives have a fitted effect of over 30% in size; also: potency is read from the fitted curve at half-maximal effect
How it was run: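 Multiplexed with the caspase-3/7 assay: HepG2 cells, 16 hr compound treatment, CellTiter-Fluor viability detection by fluorescence.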

[5] = biological target: Voltage-gated inwardly rectifying potassium channel KCNH2 (Homo sapiens) (UniProt Q12809); assay: Human Ether-a-go-go-Related Gene (hERG) channel small molecule antagonists: fluorescence cell-based qHTS assay (AID 1671200); also: nearly all actives have a fitted effect of over 50% in size; also: potency is read from the fitted curve at half-maximal effect
Chain of Voltage-gated inwardly rectifying potassium channel KCNH2 (Homo sapiens) (Q12809 whole entry, looked up): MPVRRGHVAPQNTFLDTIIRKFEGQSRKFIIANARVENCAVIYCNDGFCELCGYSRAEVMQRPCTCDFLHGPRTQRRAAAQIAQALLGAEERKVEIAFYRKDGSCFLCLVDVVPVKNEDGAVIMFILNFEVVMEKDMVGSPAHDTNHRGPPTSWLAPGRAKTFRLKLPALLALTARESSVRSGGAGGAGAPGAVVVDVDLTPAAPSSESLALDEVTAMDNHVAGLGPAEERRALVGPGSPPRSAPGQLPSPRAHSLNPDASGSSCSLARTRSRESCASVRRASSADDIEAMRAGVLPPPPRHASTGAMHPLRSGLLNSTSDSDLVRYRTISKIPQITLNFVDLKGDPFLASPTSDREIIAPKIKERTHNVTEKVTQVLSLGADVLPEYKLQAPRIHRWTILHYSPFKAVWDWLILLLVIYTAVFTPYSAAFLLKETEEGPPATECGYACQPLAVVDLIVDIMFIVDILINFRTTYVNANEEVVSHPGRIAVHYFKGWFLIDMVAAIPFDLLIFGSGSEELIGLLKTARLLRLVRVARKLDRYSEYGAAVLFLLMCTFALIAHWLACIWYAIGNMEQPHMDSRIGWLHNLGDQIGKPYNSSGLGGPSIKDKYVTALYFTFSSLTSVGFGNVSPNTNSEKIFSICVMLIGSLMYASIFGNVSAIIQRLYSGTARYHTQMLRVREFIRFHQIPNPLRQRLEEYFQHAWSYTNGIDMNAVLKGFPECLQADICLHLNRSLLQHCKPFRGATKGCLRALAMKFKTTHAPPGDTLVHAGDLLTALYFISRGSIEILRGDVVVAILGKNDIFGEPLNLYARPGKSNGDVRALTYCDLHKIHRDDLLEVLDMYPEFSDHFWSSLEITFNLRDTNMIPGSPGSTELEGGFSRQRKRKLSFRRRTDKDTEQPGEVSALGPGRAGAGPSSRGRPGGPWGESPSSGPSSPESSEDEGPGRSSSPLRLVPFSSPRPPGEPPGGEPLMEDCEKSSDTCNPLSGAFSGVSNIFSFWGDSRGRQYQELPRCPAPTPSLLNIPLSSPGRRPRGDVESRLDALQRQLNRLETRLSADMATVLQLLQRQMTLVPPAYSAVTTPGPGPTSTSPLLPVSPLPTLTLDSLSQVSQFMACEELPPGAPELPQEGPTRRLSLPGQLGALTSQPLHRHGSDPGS
How it was run: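 Quantitative HTS in hERG-U2OS cells: thallium entry through the channel reports activity, read as continuous 480/540 nm fluorescence over 2 min after stimulus addition.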

[6] = biological target: Nuclear receptor subfamily 1 group I member 2 (Homo sapiens) (UniProt O75469); assay: Human pregnane X receptor (PXR) small molecule agonists, qHTS assay (AID 1346982); also: nearly all actives have a fitted effect of over 35% in size; also: potency is read from the fitted curve at half-maximal effect
Chain of Nuclear receptor subfamily 1 group I member 2 (Homo sapiens) (O75469 whole entry, looked up): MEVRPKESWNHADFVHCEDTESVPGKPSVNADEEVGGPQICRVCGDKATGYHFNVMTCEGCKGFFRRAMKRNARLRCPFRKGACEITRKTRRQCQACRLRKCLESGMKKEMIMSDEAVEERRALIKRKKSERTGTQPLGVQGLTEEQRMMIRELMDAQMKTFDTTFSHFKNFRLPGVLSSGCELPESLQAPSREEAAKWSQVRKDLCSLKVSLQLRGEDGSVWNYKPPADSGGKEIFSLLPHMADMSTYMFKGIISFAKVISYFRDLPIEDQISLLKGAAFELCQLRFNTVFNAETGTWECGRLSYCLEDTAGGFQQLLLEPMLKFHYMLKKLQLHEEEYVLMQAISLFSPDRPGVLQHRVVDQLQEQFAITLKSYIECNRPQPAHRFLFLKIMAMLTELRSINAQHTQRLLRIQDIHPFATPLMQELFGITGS
How it was run: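 We seeded PXR-Luc HepG2 cells in assay medium containing 5% charcoal-stripped FBS, added compounds 5 hr later, incubated 24 hr, and read luminescence with ONE-Glo reagent.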

[7] = biological target: Nuclear receptor subfamily 1 group I member 2 (Rattus norvegicus) (UniProt Q9R1A7); assay: Rat pregnane X receptor (rPXR) activation by small molecules, qHTS assay (AID 1346983); conditions: rPXR luciferase reporter cells, One-Glo luminescence, 24 h; stronger effect = higher value; also: nearly all actives have a fitted effect of over 20% in size
Chain of Nuclear receptor subfamily 1 group I member 2 (Rattus norvegicus) (Q9R1A7 whole entry, looked up): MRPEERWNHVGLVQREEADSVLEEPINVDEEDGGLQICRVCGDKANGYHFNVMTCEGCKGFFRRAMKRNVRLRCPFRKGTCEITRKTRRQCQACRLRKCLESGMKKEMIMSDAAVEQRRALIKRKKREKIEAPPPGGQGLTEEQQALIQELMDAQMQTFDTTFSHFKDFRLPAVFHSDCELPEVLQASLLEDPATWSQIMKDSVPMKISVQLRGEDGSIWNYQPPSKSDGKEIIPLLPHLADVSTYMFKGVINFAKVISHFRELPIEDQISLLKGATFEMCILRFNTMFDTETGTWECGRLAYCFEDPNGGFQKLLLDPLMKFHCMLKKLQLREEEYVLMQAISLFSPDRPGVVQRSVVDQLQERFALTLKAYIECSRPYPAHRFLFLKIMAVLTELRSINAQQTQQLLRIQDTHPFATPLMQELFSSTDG
How it was run: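 Cell-based rPXR luciferase reporter assay, 2,000 cells per well, rested 5hr at 37 C before compound addition in DMSO, then 24 hr at 37 C. One-Glo reagent was added and luminescence read after 30 min at room temperature.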

[8] = biological target: Nuclear receptor subfamily 1 group I member 2 (Homo sapiens) (UniProt O75469); assay: CYP3A4 induction through human pregnane X receptor (PXR) by small molecules, qHTS assay (AID 1346984); also: nearly all actives have a fitted effect of over 40% in size
How it was run: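 qHTS, concentration-response format: HepG2 DPX-2 line, PXR/CYP3A4-luc. Exposure 24 h, 37C. Substrate Luciferin-IPA 3uM final, 3 h. Detection One-Glo, 30 min RT.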

[9] = biological target: Nuclear receptor subfamily 1 group I member 2 (Homo sapiens) (UniProt O75469); assay: Human pregnane X receptor (PXR) activation by small molecules, qHTS assay (AID 1346985); also: nearly all actives have a fitted effect of over 40% in size
How it was run: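 DPX-2 cells (HepG2 co-transfected with a PXR response element and a CYP3A4-promoter luciferase construct) were seeded at 2,000 per well, rested 5 hr at 37C, then exposed to DMSO-dissolved compounds for 24 hr. Activation was read as luciferase luminescence.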

[10] = biological target: Acetylcholinesterase (Homo sapiens) (UniProt P22303); assay: Acetylcholinesterase (AChE) small molecule antagonists: colormetric cell-based qHTS assay (AID 1347395; calls by dose curve; also: nearly all actives have a fitted effect of over 30% in size)
Chain of Acetylcholinesterase (Homo sapiens) (P22303 whole entry, looked up): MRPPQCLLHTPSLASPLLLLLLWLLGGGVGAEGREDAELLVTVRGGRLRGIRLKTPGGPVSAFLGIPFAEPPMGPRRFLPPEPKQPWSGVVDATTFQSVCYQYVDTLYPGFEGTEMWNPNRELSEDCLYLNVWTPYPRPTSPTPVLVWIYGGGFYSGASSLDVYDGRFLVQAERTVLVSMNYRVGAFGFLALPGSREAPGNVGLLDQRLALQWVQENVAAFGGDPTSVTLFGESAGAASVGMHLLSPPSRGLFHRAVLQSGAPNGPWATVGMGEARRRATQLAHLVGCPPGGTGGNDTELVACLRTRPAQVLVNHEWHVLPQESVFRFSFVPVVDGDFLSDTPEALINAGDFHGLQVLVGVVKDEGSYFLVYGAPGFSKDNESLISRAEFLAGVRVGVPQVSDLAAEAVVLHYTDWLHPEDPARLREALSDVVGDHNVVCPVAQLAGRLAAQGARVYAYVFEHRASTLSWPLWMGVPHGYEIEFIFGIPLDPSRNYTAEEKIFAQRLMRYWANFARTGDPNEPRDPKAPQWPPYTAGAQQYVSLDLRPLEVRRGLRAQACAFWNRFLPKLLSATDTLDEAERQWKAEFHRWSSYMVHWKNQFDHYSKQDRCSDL
How it was run: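 Endogenous AChE of human neuroblastoma SH-SY5Y cells was measured with an Ellman-type DTNB/acetylthiocholine mix. Compound pretreatment lasted 30 min at 37 C; substrate reaction ran 90 min at 37 C.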

[11] = biological target: Acetylcholinesterase (Homo sapiens) (UniProt P22303); assay: Acetylcholinesterase (AChE) small molecule antagonists: enzyme-based qHTS assay (AID 1347397; calls by dose curve; also: nearly all actives have a fitted effect of over 55% in size; also: potency is read from the fitted curve at half-maximal effect); conditions: Potency: AChE enzyme activity inhibition
How it was run: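 Recombinant human AChE, dispensed at 50 mU/mL, was preincubated with Tox21 10K compounds or DMSO vehicle for 30 min at room temperature. DTNB plus acetylthiocholine was then added, and thiocholine was measured colorimetrically after a further 10 min.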

[12] = biological target: Acetylcholinesterase (Homo sapiens) (UniProt P22303); assay: Acetylcholinesterase (AChE) small molecule antagonists: fluorescence cell-based qHTS assay (AID 1347398; calls by dose curve; also: nearly all actives have a fitted effect of over 50% in size; also: potency is read from the fitted curve at half-maximal effect); conditions: Potency: AChE activity
How it was run: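 Human SH-SY5Y cells were plated overnight at 37 C, exposed to compound for 30 min at 37 C, 5% CO2, then given acetylthiocholine plus Thiolite Green for 40 min at room temperature; thiocholine fluorescence (Ex/Em 490/520 nm) reports endogenous AChE activity.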

[13] = biological target: Acetylcholinesterase (Homo sapiens) (UniProt P22303); assay: Acetylcholinesterase (AChE) small molecule antagonists: enzyme-based qHTS assay with human liver microsomes (AID 1347399; calls by dose curve; also: nearly all actives have a fitted effect of over 60% in size; also: potency is read from the fitted curve at half-maximal effect); conditions: Potency: qHTS inhibition
How it was run: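 Recombinant human AChE (50 mU/mL in the enzyme mix) and human liver microsomes (0.25 mg/mL final) were preincubated with compound and NADPH (0.25 mg/mL final) for 30 min at 37 C. Acetylthiocholine/DTNB was then added; thiocholine was read colorimetrically after 10 min at room temperature.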

[14] = biological target: Cytochrome P450 2D6 (Homo sapiens) (UniProt P10635); assay: Cytochrome P450 Family 2 Subfamily D Member 6 (CYP2D6) small molecule antagonists: luciferase reporter qHTS assay (AID 1671196); also: nearly all actives have a fitted effect of over 50% in size; also: potency is read from the fitted curve at half-maximal effect
Chain of Cytochrome P450 2D6 (Homo sapiens) (P10635 whole entry, looked up): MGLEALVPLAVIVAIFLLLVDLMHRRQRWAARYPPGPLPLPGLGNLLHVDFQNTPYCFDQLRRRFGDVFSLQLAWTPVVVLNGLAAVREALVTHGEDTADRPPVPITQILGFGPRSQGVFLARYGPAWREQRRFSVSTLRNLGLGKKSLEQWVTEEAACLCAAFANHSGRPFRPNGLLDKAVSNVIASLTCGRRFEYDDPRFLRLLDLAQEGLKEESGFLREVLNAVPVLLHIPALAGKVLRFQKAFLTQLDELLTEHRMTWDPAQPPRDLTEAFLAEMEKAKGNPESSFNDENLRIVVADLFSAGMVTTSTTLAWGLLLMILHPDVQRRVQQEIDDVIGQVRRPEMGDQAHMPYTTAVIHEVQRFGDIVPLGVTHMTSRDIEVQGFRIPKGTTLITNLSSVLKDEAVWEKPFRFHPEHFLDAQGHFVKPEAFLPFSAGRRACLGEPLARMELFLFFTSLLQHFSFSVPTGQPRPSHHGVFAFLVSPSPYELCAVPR
How it was run: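 Luminescence (RLU), read 20 min after detection reagent, indicated CYP2D6 conversion of proluciferin to luciferin during a 1 h NADPH-dependent reaction at room temperature.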

[15] = biological target: Cytochrome P450 2C19 (Homo sapiens) (UniProt P33261); assay: Cytochrome P450 Family 2 Subfamily C Member 19 (CYP2C19) small molecule antagonists: luciferase reporter qHTS assay (AID 1671197); also: nearly all actives have a fitted effect of over 65% in size; also: potency is read from the fitted curve at half-maximal effect
Chain of Cytochrome P450 2C19 (Homo sapiens) (P33261 whole entry, looked up): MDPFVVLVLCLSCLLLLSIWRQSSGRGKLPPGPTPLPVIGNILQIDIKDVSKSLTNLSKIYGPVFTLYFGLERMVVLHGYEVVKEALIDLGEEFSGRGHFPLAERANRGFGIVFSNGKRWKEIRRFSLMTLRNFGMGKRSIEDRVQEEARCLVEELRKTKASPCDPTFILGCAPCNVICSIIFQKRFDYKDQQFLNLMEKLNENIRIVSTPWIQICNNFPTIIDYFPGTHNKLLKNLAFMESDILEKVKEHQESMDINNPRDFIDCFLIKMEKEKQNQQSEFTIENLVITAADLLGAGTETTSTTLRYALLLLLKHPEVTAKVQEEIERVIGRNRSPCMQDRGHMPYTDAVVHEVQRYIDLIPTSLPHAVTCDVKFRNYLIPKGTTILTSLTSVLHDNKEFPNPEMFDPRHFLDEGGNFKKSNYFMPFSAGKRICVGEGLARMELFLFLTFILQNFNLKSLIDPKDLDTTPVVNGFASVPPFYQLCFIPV
How it was run: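 Light output is proportional to CYP2C19 activity: proluciferin substrate is converted to luciferin, then detected by a luciferin detection reagent that also stops the 1 h, 37C NADPH-driven reaction. Ketoconazole serves as positive control.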

[16] = biological target: Cytochrome P450 2C9 (Homo sapiens) (UniProt P11712); assay: Cytochrome P450 Family 2 Subfamily C Member 9 (CYP2C9) small molecule antagonists: luciferase reporter qHTS assay (AID 1671198); also: nearly all actives have a fitted effect of over 50% in size; also: potency is read from the fitted curve at half-maximal effect
How it was run: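 CYP2C9 activity was measured with a P450-Glo proluciferin substrate. Enzyme–substrate mix was held with compound for 10 min at room temperature, then NADPH regeneration solution was added for 1 h at 37C. Luciferin product was read as luminescence.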

[17] = biological target: Cytochrome P450 1A2 (Homo sapiens) (UniProt P05177); assay: Cytochrome P450 Family 1 Subfamily A Member 2 (CYP1A2) small molecule antagonists: luciferase reporter qHTS assay (AID 1671199); also: nearly all actives have a fitted effect of over 50% in size; also: potency is read from the fitted curve at half-maximal effect
Chain of Cytochrome P450 1A2 (Homo sapiens) (P05177 whole entry, looked up): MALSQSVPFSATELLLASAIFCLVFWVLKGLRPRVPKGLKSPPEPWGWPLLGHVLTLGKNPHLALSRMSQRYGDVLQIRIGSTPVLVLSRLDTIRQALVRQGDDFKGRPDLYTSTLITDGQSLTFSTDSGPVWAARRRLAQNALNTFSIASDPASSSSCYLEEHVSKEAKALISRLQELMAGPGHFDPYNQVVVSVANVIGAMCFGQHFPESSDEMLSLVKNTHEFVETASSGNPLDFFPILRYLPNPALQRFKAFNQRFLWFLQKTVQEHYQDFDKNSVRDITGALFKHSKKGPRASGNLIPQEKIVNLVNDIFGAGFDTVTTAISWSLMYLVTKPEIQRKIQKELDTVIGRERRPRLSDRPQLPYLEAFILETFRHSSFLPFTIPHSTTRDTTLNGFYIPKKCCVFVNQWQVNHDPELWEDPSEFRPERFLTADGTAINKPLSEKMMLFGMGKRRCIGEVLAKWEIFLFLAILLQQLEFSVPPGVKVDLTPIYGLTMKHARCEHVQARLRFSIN
How it was run: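 CYP1A2 turnover of a luminogenic substrate was quantified after 1 h with NADPH regeneration at room temperature. Furafylline served as positive control.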

[18] = biological target: Cytochrome P450 3A4 (Homo sapiens) (UniProt P08684); assay: Cytochrome P450 Family 3 Subfamily A Member 4 (CYP3A4) small molecule antagonists: luciferase reporter qHTS assay (AID 1671201)
Chain of Cytochrome P450 3A4 (Homo sapiens) (P08684 whole entry, looked up): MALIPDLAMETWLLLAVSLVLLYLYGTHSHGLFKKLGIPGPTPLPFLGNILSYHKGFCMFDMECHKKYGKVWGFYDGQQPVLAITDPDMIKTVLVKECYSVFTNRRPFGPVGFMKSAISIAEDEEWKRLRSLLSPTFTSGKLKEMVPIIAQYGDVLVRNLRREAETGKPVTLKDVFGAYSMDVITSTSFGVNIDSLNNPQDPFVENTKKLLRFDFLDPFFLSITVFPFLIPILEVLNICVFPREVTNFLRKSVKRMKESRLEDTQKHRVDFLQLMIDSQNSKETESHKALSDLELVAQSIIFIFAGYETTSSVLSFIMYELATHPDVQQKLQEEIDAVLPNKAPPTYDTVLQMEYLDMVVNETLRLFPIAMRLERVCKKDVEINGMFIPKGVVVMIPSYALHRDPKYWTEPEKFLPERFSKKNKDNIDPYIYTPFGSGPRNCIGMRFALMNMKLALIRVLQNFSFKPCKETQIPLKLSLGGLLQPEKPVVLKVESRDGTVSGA
How it was run: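 Inhibition of CYP3A4 is measured as loss of light: the enzyme converts a proluciferin substrate to luciferin, detected luminescently. Reaction ran 1 h at room temperature with NADPH regeneration after a 10 min compound preincubation.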

| Structure (SMILES) | Potency [1] | Potency [2] | Potency [3] | Potency [4] | Potency [5] | Potency [6] | max activation [7] | Potency [8] | outcome [9] | Potency [10] | Potency [11] | Potency [12] | Potency [13] | Potency [14] | Potency [15] | Potency [16] | Potency [17] | Potency [18] |
| --- | --- | --- | --- | --- | --- | --- | --- | --- | --- | --- | --- | --- | --- | --- | --- | --- | --- | --- |
| Cl | inactive | inactive | inactive | inactive | inactive | – | – | – | – | – | – | – | – | – | – | – | – | – |
| COP(=S)(OC)Oc1ccc(Sc2ccc(OP(=S)(OC)OC)cc2)cc1 | inactive | inactive | inactive | – | inactive | 24.3 µM (active) and inactive | 1.76% (inactive) | inactive | inactive | inactive | inactive | inactive | inactive | 63.3 µM (active) and inactive | 3.17 µM (active) and 4.9 µM (active) | 5.64 µM (active) and 11 µM (active) | inactive | inactive |
| CCCCOCC1CO1 (stereo not given) | inactive | inactive | inactive | – | inactive | inactive | – | – | – | inactive | 10.1 µM (active) and inactive | 899 nM (active) and inactive | 63.7 µM (active) and inactive | inactive | inactive | inactive | inactive | inactive |
| CCC[CH2][Sn]([Cl])([Cl])[CH2]CCC | inactive | 220 nM (active) and 154 nM (active) | inactive | 4.38 µM (active) and 7.7 µM (active) | 39.4 µM (active) and 17.4 µM (active) | – | – | – | – | inactive | inactive | inactive | inactive | 36 µM (active) | 8.07 µM (active) and 22.4 µM (active) | 36 µM (active) | inactive | – |
| CC(C)(C#N)N=NC(C)(C)C#N | inactive | inactive | inactive | – | inactive | inactive | – | – | – | inactive | inactive | inactive | inactive | inactive | inactive | inactive | inactive | – |
| Brc1ccc(Br)cc1 | inactive | inactive | inactive | – | inactive | inactive | – | – | – | inactive | inactive | inactive | inactive | inactive | inactive | inactive | inactive | inactive |
| CCNCC | inactive | inactive | inactive | – | inactive | inactive | – | – | – | – | – | – | – | inactive | inactive | inactive | inactive and 28.3 µM (active) | – |
| CS(=O)(=O)NC(=O)c1cc(Oc2ccc(C(F)(F)F)cc2Cl)ccc1[N+](=O)[O-] | inactive | inactive | – | inactive | inactive | 26.4 µM (active) and 7.7 µM (active) | – | – | – | inactive | inactive | inactive | inactive | inactive | inactive and 79.6 µM (active) | 19.3 µM (active) and 17.8 µM (active) | inactive | – |
| CC(C)=CC1C(C(=O)OCc2cccc(Oc3ccccc3)c2)C1(C)C (stereo not given) | inactive | inactive | inactive | – | inactive | 24.3 µM (active) and 13.3 µM (active) | 1.4% (inactive) | inactive | – | inactive | inactive | inactive | inactive | 39.9 µM (active) and inactive | 7.96 µM (active) | 3.17 µM (active) and 3.09 µM (active) | – | – |
| C[C@]12CCC(=O)C=C1CC[C@@H]1[C@@H]2CC[C@@]2(C)[C@H]1CC[C@]2(C)O | inactive | 50.4 µM (active) | – | inactive | inactive | 43.6 µM (active) and inactive | – | – | – | inactive | inactive | inactive | inactive | 45.2 µM (active) and inactive | 35.9 µM (active) and inactive | 35.9 µM (active) | inactive | – |
| Cc1ccc(N=CN(C)C=Nc2ccc(C)cc2C)c(C)c1 | inactive | inactive | inactive | – | inactive | 15.4 µM (active) and inactive | 0.462% (inactive) | inactive | inactive | inactive | inactive | inactive | inactive | 31.9 µM (active) and 35.6 µM (active) and 27.5 µM (active) | 79.6 µM (active) and inactive | inactive | 31.9 µM (active) and 35.6 µM (active) and 30.9 µM (active) | – |
| OCCOCCO | 31.5 µM (active) and inactive | 7.92 µM (active) and inactive | – | inactive | inactive | 62.9 µM (active) and inactive | – | – | – | inactive | inactive | inactive | inactive | inactive | 82.1 µM (active) and inactive | inactive | inactive | – |
| CCNc1nc(Cl)nc(NC(C)(C)C#N)n1 | inactive | inactive | – | inactive | inactive | 61.1 µM (active) | – | – | – | inactive | inactive | inactive | inactive | inactive | inactive | inactive | 39.9 µM (active) | – |
| CC1CC(=O)O1 (stereo not given) | inactive | inactive | inactive | – | inactive | inactive | – | – | – | inactive | inactive | inactive | inactive | inactive | inactive | inactive | inactive | – |
